Sampled rows, rich in hits. Any-hit rate of the full collection: about 12%.
Sfp inh: qHTS Assay for Inhibitors of Bacillus subtilis Sfp phosphopantetheinyl transferase (PPTase); 3.5% of 310,000 active; Potency, µM, without a hit: largest response in the series, negative = inhibition, most hits filed as inhibitors; AID 1490, 2009; Biochemical Sfp PPTase activity, qHTS;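 further: the enzyme is Sfp with the accession as filed and its product quenches rhodamine fluorescence; 0% = enzyme reaction without inhibitor and -100% = no enzyme wells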
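Buffer: 50 mM Hepes-Na pH 7.6, 10 mM MgCl2, 0.01% Nonidet P-40, 0.01% BSA. Enzyme 15 nM, pre-exposed to compound 15 min; substrates then added and fluorescence change tracked over 30 min.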
BAZ2B block: qHTS Assay for Inhibitors of BAZ2B | Bromodomain adjacent to zinc finger domain protein 2B (Homo sapiens), Q9UIF8 | AlphaScreen BAZ2B-H3K14Ac peptide displacement | Potency, µM (titrated, usually from 114 µM), for inactives: at the top dose activity change, negative = inhibition, hits mostly inhibitors | 4.4% of 360,000 active; further: on the % scale 0 is the no-effect control and ±100 the full control effect; nearly all actives have a fitted effect of over 60% in size
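AlphaScreen displacement of biotin-H3(5-23)K14Ac peptide (50 nM final) from BAZ2B (50 nM final) in PBS pH 7.4, 0.01% Tween-20; complex preformed 30 min RT, then compounds (top 110 uM) 30 min RT, beads 20 min dark.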
HP1b chromo inh: HTS for Inhibitors of HP1-beta Chromodomain Interactions with Methylated Histone Tails; Chromobox protein homolog 1 (Homo sapiens), P83916; AlphaScreen HP1-beta / biotin-H3K9me3 peptide binding; Potency, µM (titrated, usually from 114 µM), without a hit: top-dose activity change, negative = inhibition, actives largely listed as inhibitors; 0.56% of 390,000 active; AID 540317, 2011; further: nearly all actives have a fitted effect of over 70% in size
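Compound inhibition of the preformed complex between 50 nM HP1-beta and 50 nM biotinylated H3K9me3 peptide was read by AlphaScreen. Buffer was PBS pH 7.4 with 0.01% Tween-20. Incubations ran 30 min at room temperature, with 10 ug/mL donor/acceptor beads.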
JMJD2A Tudor inh: qHTS Assay for Inhibitors of JMJD2A-Tudor Domain | Lysine-specific demethylase 4A (Homo sapiens), O75164 | AlphaScreen JMJD2A-Tudor / H3K4me3 peptide binding | Potency, µM (series often up to 114 µM), for inactives: at the highest dose activity change, negative = inhibition, hits mostly inhibitors | 4.4% of 390,000 active; further: on the % scale 0 is the no-effect control and ±100 the full control effect; nearly all actives have a fitted effect of over 50% in size
G9a inh: qHTS Assay for Inhibitors of Histone Lysine Methyltransferase G9a; 8.8% of 350,000 active; Potency, µM (series often up to 102 µM), without a hit: at the top dose activity, negative = inhibition, usual class: inhibitors; Histone-lysine N-methyltransferase EHMT2 (Homo sapiens), Q96KQ7; G9a H3K9 monomethylation, AlphaScreen, 2 h; further: on the % scale 0 is the no-effect control and ±100 the full control effect; nearly all actives have a fitted effect of over 75% in size
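AlphaScreen detection with an anti-monomethyl H3K9 antibody quantified product after a 2 h room-temperature reaction containing 500 nM biotinylated H3K9 peptide, 20 µM SAM and 20 nM enzyme, which had been preincubated 15 min with compound.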
PLK1 PBD inh: qHTS for Inhibitors of PLK1-PDB (polo-like kinase 1 - polo-box domain): Primary Screen | Potency, µM, without a hit: max response, negative = inhibition, hits mostly inhibitors | 2.8% of 360,000 active | Serine/threonine-protein kinase PLK1 (Homo sapiens), P53350 | Plk1 PBD binding of FITC phosphopeptide, fluorescence polarization; further: series mostly up to about 57 µM; on the % scale 0 is the no-effect control and ±100 the full control effect; nearly all actives have a fitted effect of over 65% in size
* = called active by the depositor; ! = repeats disagree; [ ] = remark or other dose. The call rests on the fitted dose curve; in most records, active means well fitted curve in the direction sought with a large enough effect; inconclusive means small, poorly fitted or top-dose-only effect, or another doubt; inactive means no such curve, though single readings can be large; an effect the other way counts as inactive or inconclusive. Potency means the concentration at half of the fitted maximal effect.

What do the screens show for `C[C@H]1CN([C@@H](C)CO)C(=O)CCCn2nncc2CO[C@H]1CN(C)S(=O)(=O)c1ccc2c(c1)OCCCO2`?
PLK1 PBD inh: -15%

Results for COc1ccc(C(CC(=O)O)c2ccc3c(c2)OCO3)cc1 (configuration not stated) ?
Sfp inh: 13%; BAZ2B block: 1%; HP1b chromo inh: 8%; JMJD2A Tudor inh: -8%; G9a inh: -12%[2.33 µM]; PLK1 PBD inh: -3%

How did O=C(O)c1cccc(-c2ccc3c(c2)OCO3)c1 do in these assays?
Sfp inh: 11%; BAZ2B block: -10%; HP1b chromo inh: 46%; JMJD2A Tudor inh: -10%; G9a inh: -11%; PLK1 PBD inh: -1%

How did O=C(CN(C(=O)CNC(=O)c1ccco1)c1ccccc1F)NC1CCCCC1 do in these assays?
Sfp inh: -9%; BAZ2B block: 6%; HP1b chromo inh: 33%; JMJD2A Tudor inh: -8%; G9a inh: -9%; PLK1 PBD inh: -5%

Results for CC(=O)N1CCC2(CC1)CCN(c1ccc(-c3ccccc3)cc1)CC2 ?
Sfp inh: 56µM*; G9a inh: -1%[12.7 µM]

What do the screens show for `CC1(C)C2CCC(C2)C1(C)NC(=O)CN1CCN(Cc2ccccc2)CC1` (configuration not stated)?
Sfp inh: inconclusive; BAZ2B block: 28µM*; HP1b chromo inh: 16µM*; JMJD2A Tudor inh: 1.4µM*; G9a inh: 5.6µM*; PLK1 PBD inh: -7%

Results for COc1cccc(C(c2c(C)[nH]n(-c3ccccc3)c2=O)c2c(C)[nH]n(-c3ccccc3)c2=O)c1OC ?
Sfp inh: -14%; BAZ2B block: inconclusive; HP1b chromo inh: -39%; JMJD2A Tudor inh: inconclusive; G9a inh: inconclusive; PLK1 PBD inh: 12µM*

How did Nc1nc2c(ncn2[C@@H]2O[C@H](CNCC3=Cc4cc(O)ccc4OC3)[C@@H](O)[C@H]2O)c(=O)[nH]1 do in these assays?
PLK1 PBD inh: 1%

Results for CC(C)C(NC(=O)/C(=C/c1ccco1)NC(=O)c1ccc(Br)o1)C(=O)O (configuration not stated) ?
Sfp inh: inconclusive; BAZ2B block: inconclusive; HP1b chromo inh: 28%; JMJD2A Tudor inh: inconclusive; G9a inh: 22µM*; PLK1 PBD inh: -21%

How did COc1ccccc1Cc1nc2ccccc2n1S(=O)(=O)c1ccc(Cl)cc1 do in these assays?
Sfp inh: 7%; BAZ2B block: -5%; HP1b chromo inh: 30%; JMJD2A Tudor inh: -14%; G9a inh: 25µM*; PLK1 PBD inh: -7%

How did O=C(/C=C/c1ccco1)N1CCN(S(=O)(=O)c2ccccc2)CC1 do in these assays?
HP1b chromo inh: 50µM*; JMJD2A Tudor inh: 56µM*; PLK1 PBD inh: -26%

What do the screens show for `COc1ccc(CN2CCNC(=O)C2CC(=O)NC2CCCCC2)c(OC)c1` (configuration not stated)?
Sfp inh: 12%; BAZ2B block: -12%; HP1b chromo inh: 21%; JMJD2A Tudor inh: -11%; PLK1 PBD inh: -4%

Results for O=C(CN1CCN(C(=O)C2CCCO2)CC1)Nc1cc(Cl)ccc1Cl (configuration not stated) ?
Sfp inh: 12%; BAZ2B block: 22%; HP1b chromo inh: 27%; JMJD2A Tudor inh: 2%; G9a inh: -1%; PLK1 PBD inh: 0%

How did CC[n+]1c(/C=C2\C=C(C)CC(C)C2)sc2ccccc21 (configuration not stated) do in these assays?
Sfp inh: 35µM*; BAZ2B block: inconclusive; HP1b chromo inh: 3%; JMJD2A Tudor inh: 50µM*; G9a inh: inconclusive; PLK1 PBD inh: inconclusive

What do the screens show for `CNC(=O)c1ccc(NC(=O)Nc2ccccc2)cc1`?
Sfp inh: 23%; BAZ2B block: -34%; HP1b chromo inh: 29%; JMJD2A Tudor inh: -9%; G9a inh: 12%[59 µM]; PLK1 PBD inh: -8%

How did CCN(Cc1ccncc1)Cc1ccc(OC)c(OC)c1 do in these assays?
Sfp inh: inconclusive; BAZ2B block: inconclusive; HP1b chromo inh: inconclusive; JMJD2A Tudor inh: 25µM*; PLK1 PBD inh: 1%

What do the screens show for `CCN(CC)c1ccc(NC(=O)c2cccnc2)cc1`?
Sfp inh: -15%; BAZ2B block: inconclusive; HP1b chromo inh: 9%; JMJD2A Tudor inh: -25%; G9a inh: 10µM*; PLK1 PBD inh: 1%

Results for COc1cc(C2Nc3ccccc3NC3=C2C(=O)CC(C)(C)C3)cc(OC)c1OC(C)=O (configuration not stated) ?
Sfp inh: 12%; BAZ2B block: 6%; HP1b chromo inh: 25%; JMJD2A Tudor inh: -20%; G9a inh: 50µM*; PLK1 PBD inh: -22%

How did O=C1c2ccccc2C(O)(c2ncc[nH]2)N1C1CCCCC1 (configuration not stated) do in these assays?
Sfp inh: -17%; BAZ2B block: -7%; HP1b chromo inh: 17%; JMJD2A Tudor inh: inconclusive; G9a inh: 20µM*; PLK1 PBD inh: -4%

What do the screens show for `CC1CC1C(=O)OCC(=O)Nc1cc(S(=O)(=O)N2CCCCC2)ccc1Cl` (configuration not stated)?
HP1b chromo inh: 39%; JMJD2A Tudor inh: 5%; PLK1 PBD inh: 6%

Results for N#C/C(=C\c1cccc([N+](=O)[O-])c1)C(=O)NCc1cccnc1 ?
Sfp inh: inconclusive; BAZ2B block: -29%; HP1b chromo inh: 40%; JMJD2A Tudor inh: -11%; G9a inh: -2%[59 µM]; PLK1 PBD inh: -18%

What do the screens show for `Cc1cccc2c(Cl)cc(=O)[nH]c12`?
Sfp inh: 18%; BAZ2B block: 8%; G9a inh: 18%[59 µM]

Results for COc1ccc(CN2C(=O)c3cccnc3C2Nc2cc(Cl)c(OC)cc2OC)cc1 (configuration not stated) ?
Sfp inh: -27%; BAZ2B block: 50µM*; HP1b chromo inh: inconclusive; JMJD2A Tudor inh: 35µM*; G9a inh: 45µM*; PLK1 PBD inh: -24%
